# Bioassay records from PubChem.
# SW480 rerep: inducers of DNA re-replication in SW480 colon cancer cells; SW480 DNA re-replication, Hoechst DNA content imaging, 48 h; actives 1.8% (n = 340,000); AID 624297; Potency, µM (top dose mostly 46.1 µM), for the others: at the highest dose re-replication activation, actives largely listed as activators; note: % of control where 0% means no effect; nearly all actives have a fitted effect of over 55% in size
#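 SW480 cells exposed to compounds for 48 hr at 37 C, 5% CO2, then Hoechst-stained 40 min. Nuclear DNA content imaged by fluorescence scanning (405 nm excitation, 500-530 nm emission); re-replication scored as increased high-intensity nuclei.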
# HT1080NT lethal: kills 2HG-producing HT-1080-NT fibrosarcoma cells; AID 686970; actives 1.6% (n = 360,000); Potency, µM (doses to about 46.1 µM), for the others: at the top dose activity, negative = less viability, actives largely listed as cytotoxic; HT-1080-NT fibrosarcoma viability, CellTiter-Glo ATP luminescence, 48 h;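 note: NT is the 2HG producing partner of a matched IDH1 knockdown line; 0% = DMSO-treated cells and -100% = media-only wells without cells; nearly all actives have a fitted effect of over 55% in size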
#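 A 48-hour cytotoxicity screen used HT-1080-NT cells plated 2 hours before compound delivery. ATP-based CellTiter-Glo luminescence measured viability, normalized to DMSO and no-cell controls.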
# KB-V1 cytotox: kills drug-selected multidrug resistant KB-V1 cells | KB-V1 MDR cells viability, CellTiter-Glo, 72 h | Potency, µM (highest dose often 46.1 µM), hits mostly cytotoxic | actives 3.4% (n = 400,000) | AID 1347076; note: % is set by controls: 0 for no effect and ±100 for the full control effect; nearly all actives have a fitted effect of over 60% in size
#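 Cytotoxicity toward P-gp-expressing KB-V1 cells was determined as loss of CellTiter-Glo luminescence after 72 h at 37 degrees C. Compounds were tested in quantitative HTS format across a concentration range, with curves fitted to normalized data.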
# MCF10A rereplic: induces DNA re-replication in MCF 10a normal breast cells; actives 2.9% (n = 350,000); AID 624296; Potency, µM (series often up to 46.1 µM), inactives show top-dose activity, positive = re-replication, usual class: activators; MCF 10A DNA re-replication, Hoechst nuclear intensity, 48 h; note: % of control where 0% means no effect; nearly all actives have a fitted effect of over 50% in size
# HT1080 IDH1KD tx: toxicity to HT-1080 IDH1 knockdown cells (counter line) | actives 2% (n = 360,000) | HT-1080 IDH1 knockdown viability, ATP luminescence, 48 h | Potency, µM (highest dose often 46.1 µM), without a hit: at the highest dose activity, negative = toxicity, usual class: cytotoxic | AID 686971;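 note: 0% = DMSO wells and -100% = cell-free medium wells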
#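 In this qHTS, HT-1080 cells depleted of IDH1 are exposed for 48 h at 37 °C to compound titrations. Toxicity is scored from CellTiter-Glo luminescence, with DMSO as full viability and medium alone as none.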
# KB-3-1 cytotox: kills parental KB-3-1 adenocarcinoma cells | KB-3-1 viability, CellTiter-Glo ATP luminescence, 72 h | actives 1.4% (n = 400,000) | Potency, µM (highest dose often 46.1 µM), hits mostly cytotoxic | AID 1347075; note: % is set by controls: 0 for no effect and ±100 for the full control effect; nearly all actives have a fitted effect of over 60% in size
#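 Cytotoxicity measured as CellTiter-Glo luminescence after 72 h at 37 C. Compound titrations were pinned onto drug-naive KB-3-1 parental adenocarcinoma cells grown in DMEM with 10% FBS, and normalized data fitted to concentration-response curves.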
# The depositor's hits bear a star; i = inactive; ? = inconclusive; · = no result shown; [ ] = dose if it differs, or a comment. This is a sample that favours compounds with a hit; in the whole collection about 7.9% have one here. Calls come from the whole dose curve; as a rule, active = well fitted curve in the direction sought with a large enough effect; inconclusive = small, poorly fitted or top-dose-only effect, or another doubt; inactive = no such curve, though single readings can be large; an effect the other way counts as inactive or inconclusive. Potency is the fitted concentration of half-maximal effect.
SMILES,SW480 rerep,HT1080NT lethal,KB-V1 cytotox,MCF10A rereplic,HT1080 IDH1KD tx,KB-3-1 cytotox
O=C(Nc1cccc(NC(=O)c2ccco2)c1)c1ccccc1,-8%,-7%,i,3%,1%,i
COc1ccc(OC)c2sc(N(Cc3cccnc3)C(=O)c3ccc(C(C)=O)cc3)nc12,·,·,i,·,·,i
CCOC(=O)c1cc(CC)sc1/N=C/c1c(O)ccc2ccccc12,-2%,-29%,i,?,18µM*,?
CCOC(=O)N1CCN(S(=O)(=O)c2ccc(C(=O)NNc3nc4cc(C)cc(C)c4s3)cc2)CC1,?,?,i,?,?,4.1µM*
O=C(Nc1ccc(N2CCCCC2)c(Cl)c1)c1ccc2c(c1)OCCO2,-2%[9.22 µM],?,?,?,?,16µM*
COC(=O)c1ccc(COc2ccccc2/C=C(\C#N)C(=O)Nc2ccc(C)cc2C)cc1,15%,23%,?,?,?,i
COC(=O)c1cc(=O)n(Cc2ccco2)c(=Nc2ccc(F)cc2)s1,7%,23µM*,23µM*,?,?,?
CCN(CC)c1ccc(N=Cc2ccc(N(CC)CC)cc2O)cc1,?,-2%,i,-11%,1%,?
O=C(Nc1ccccn1)c1cc(-c2ccc(Cl)s2)nc2ccccc12,-2%,-18%,?,21µM*,-19%,?
Cc1cccc(Cn2c(CNC(=O)c3ccccc3)nc3ccccc32)c1,·,·,i,·,·,i
O=C1CN(C(=O)c2cccc(Br)c2)c2ccccc2N1,?,15µM*,10µM*,23µM*,?,5.8µM*
CCCCC1(COC(=O)CCC(=O)O)C(=O)N(c2ccccc2)N(c2ccccc2)C1=O,0%,-8%,i,10%,5%,i
O=C(CCl)Nc1ccc(Oc2cnc3ccccc3n2)cc1,?,?,15µM*,?,7.1µM*,6.5µM*
Cc1c(C(=O)Nc2ccc(S(=O)(=O)N3CCOCC3)cc2)cccc1[N+](=O)[O-],-2%,4%,i,6%,-5%,i
O=C1C(=O)c2ccccc2C(O)=C1CCCCl,-8%,16µM*,?,?,?,?
CCOc1ccc(C(=O)/C=C/c2cn(CN3CCN(C)CC3)c3ccccc23)cc1,?,-28%,i,10µM*,?,i
CN(C)c1nc(N)nc(CSc2nnnn2C)n1,-2%,16%,?,-3%,16%,i
COc1c(N2C[C@@H]3CCCN[C@@H]3C2)c(F)cc2c(=O)c(C(=O)O)cn(C3CC3)c12,-18%,8%,i,-12%,0%,i
Cc1ccc(S(=O)(=O)[N-]c2nc3ccccc3nc2-n2cc[n+](CCC(C)C)c2)cc1,17%,-25%,i,-15%,-4%,i
O=C(COc1ccccc1Cl)NCCNC(=O)c1cccnc1,-5%,16%,i,1%,22%,i
Cc1cccc(C)c1N(CC(=O)N1CCN(c2ccccc2F)CC1)S(C)(=O)=O,-7%,8%,i,0.65µM*,3%,i
COc1ccc2oc(=O)c(C(=O)NCCc3c(C)[nH]c4ccc(F)cc34)cc2c1,·,·,i,·,·,i
O=C(CSc1ccc(-c2ccc(F)cc2)nn1)N1CCCCC1,6%,?,i,17%,?,i
CC(=O)OC[C@@H]1CN(Cc2ccccc2)C[C@H](n2cnc3c(NC4CC4)ncnc32)O1,·,22%,i,·,7%,i
Cc1ccc(-c2cnc3ccccc3n2)cc1C,-8%,1%,i,18µM*,-4%,i
SMILES,SW480 rerep,HT1080NT lethal,KB-V1 cytotox,MCF10A rereplic,HT1080 IDH1KD tx,KB-3-1 cytotox
Cc1nc(N2CCN(Cc3ccccc3)CC2)nc2c1C(=O)CC(C)C2 (stereo not given),9%,-4%,21µM*,4%,-19%,i
COc1ccc(-c2ccc(SC)nn2)cc1,-2%,21µM*,9.2µM*,-3%,23µM*,8.2µM*
O=C(CSc1n[nH]c(=O)n1C1CC1)c1c[nH]c2ccccc12,-10%,4%,i,13%,4%,i
COc1ccc(-c2c(-c3ccc(OCC(=O)NN)cc3O)n[nH]c2C(F)(F)F)cc1,?,-22%,i,23µM*,-12%,i
C[C@H](Cn1cnc2c(N)ncnc21)OCP(=O)(O)O,-3%,·,·,13%,·,·
CCOC(=O)c1c(CSc2ccc(CC)cc2)oc2ccc(O)c(CN(C)C)c12,18µM*,?,?,?,21µM*,?
NS(=O)(=O)c1ccc(NC(=O)c2cc(-c3cc(Cl)ccc3O)n[nH]2)cc1,2%,?,i,1%,18µM*,i
COc1ccccc1/C=c1/[nH]c(=O)/c(=C\c2ccccc2OC)[nH]c1=O,·,·,?,·,·,i
CCc1nc2c(OCc3ccc(C(F)(F)F)cc3)cccn2c1N(C)C(=O)C(C)C,·,-12%,i,·,-11%,i
O=C1CC(c2ccc(Br)cc2)c2c(ccc3ccccc23)N1 (stereo not given),·,·,i,·,·,i
Cc1ccccc1NCC(=O)N/N=C\c1ccc2c(c1)OCO2,-10%,-4%,i,-4%,-10%,i
O=C(Nc1cccc(NC(=O)c2ccco2)c1)c1ccc2c(c1)OCCO2,-9%,0%,i,-7%,-2%,i
Cc1oc(-c2ccc(Cl)cc2)nc1Cn1c(=O)cc(-c2ccccc2)c2c(C)nn(C)c21,·,·,i,·,·,i
CCN(CC)c1ccc(-c2nn3c(-c4ccccc4OC)nnc3s2)cc1,1.3µM*,1µM*,1.5µM*,?,?,0.82µM*
CC(=O)Nc1ccc(-c2ccnc3c2CC(C(=O)NCc2cccc(Cl)c2)O3)cc1 (stereo not given),·,?,?,·,1.6µM*,3.3µM*
COc1cccc(S(=O)(=O)NC2CCN(C#N)C2)c1 (stereo not given),11%,·,i,-1%,·,i
Cc1ccccc1N1C(=O)CN(Cc2sccc2C)C1=S,?,7%,3.3µM*,10%,1%,?
O=C(c1ccc(Br)cc1)c1sc(N2CCOCC2)nc1-c1ccccc1,11%,-20%,?,16µM*,-23%,?
